CHT block: inhibits the human high affinity choline transporter. CHT-expressing cells, membrane potential dye, choline response; stronger effect = lower value. B-score at 10 µM. actives 0.86% (n = 310,000). AID 488975;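 active means B-score over 3 SD under the library average, and starting fluorescence ratio not unusually high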;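 further: choline stimulus applied at its EC90 after an EC20 pre-addition; B-score computed on integrated fluorescence ratio after choline addition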
Target sequence (Q9GZV3 whole entry, looked up): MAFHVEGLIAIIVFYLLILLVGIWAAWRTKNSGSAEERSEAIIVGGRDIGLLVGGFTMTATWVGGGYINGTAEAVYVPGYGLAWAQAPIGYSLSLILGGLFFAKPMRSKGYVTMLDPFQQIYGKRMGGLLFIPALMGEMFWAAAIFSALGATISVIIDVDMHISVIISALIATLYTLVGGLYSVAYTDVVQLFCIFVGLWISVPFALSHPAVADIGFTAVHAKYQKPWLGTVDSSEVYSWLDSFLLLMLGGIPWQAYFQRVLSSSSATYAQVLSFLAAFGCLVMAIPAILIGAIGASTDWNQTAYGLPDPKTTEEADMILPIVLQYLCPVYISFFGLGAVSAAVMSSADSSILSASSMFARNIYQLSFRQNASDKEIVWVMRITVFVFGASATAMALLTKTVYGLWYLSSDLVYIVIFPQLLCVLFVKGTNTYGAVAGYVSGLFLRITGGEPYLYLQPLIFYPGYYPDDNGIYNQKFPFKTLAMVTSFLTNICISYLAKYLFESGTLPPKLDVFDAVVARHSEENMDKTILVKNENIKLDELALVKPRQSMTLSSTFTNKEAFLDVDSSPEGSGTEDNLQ
Rce1 inh: inhibitors of yeast Ras-converting enzyme; Q03530; yeast membranes, quenched prenylated peptide cleavage fluorescence; calls only; actives 0.27% (n = 290,000); AID 2563;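 active means fall in fluorescence gain of 50% or more versus controls, with final raw signal at or below 3038400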;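 further: plate controls were neutral control wells for no effect and wells lacking membranes for full effect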
Kir21 block: inhibitors of mouse Kir2.1 inward-rectifier potassium channel | HEK293-Kir2.1, FluxOR thallium flux fluorescence; stronger effect = lower value | B-score at 10 µM | actives 0.85% (n = 310,000);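 active means fluorescence ratio B-score at or below minus 3 SD of library scores, with starting-brightness B-score within 2 SD, cut at about -4.2 in these data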;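 further: channel flux triggered by added potassium and thallium sulfate stimulus; B-score of peak minus minimum fluorescence over baseline after thallium stimulus; more negative B-score means stronger Kir2.1 block with less thallium influx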
CHT PAM: allosteric activators of human choline transporter CHT. Q9GZV3. CHT-expressing cells, membrane potential dye, choline EC20; stronger effect = higher value; LV-AA mutant CHT in HEK293 cells. B-score at 10 µM. actives 0.49% (n = 310,000);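 active means initial fluorescence not abnormally high and integrated response B-score, plate-corrected, over 3 SD above library mean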
ANO1 block: mouse TMEM16A channel inhibition, primary screen; HEK293 TMEM16A/YFP iodide influx fluorescence, ionomycin; actives 1.2% (n = 310,000); Q8BHY3; normalized B-score (activity score, 25-100; higher = stronger inhibition) at 10 µM;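 active means ratio plate-corrected score three or more library SD toward inhibition, starting fluorescence score within five deviations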;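 further: score derived from kinetic fluorescence span divided by baseline fluorescence per well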
TMEM16A act: activators or potentiators of mouse TMEM16A chloride channel. B-score at 10 µM. HEK293 TMEM16A/YFP-H148Q/I152L, iodide quench fluorescence; stronger effect = lower value. actives 0.3% (n = 340,000). AID 623877. Q8BHY3;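 active means fluorescence-ratio B-score plate-corrected deviation score at least 3 library SD below zero, with starting fluorescence score within 5 deviations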;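 further: channel opened by trigger with iodide after compound preincubation; score built on the fluorescence ratio of max minus min over baseline; more negative score means more quench and so TMEM16A activation or potentiation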
CHT block conf: confirmation of human choline transporter CHT inhibitors; shares compounds with CHT block; CHT-expressing cells, choline membrane potential dye; LV-to-AA substituted CHT, HEK293 cells; CHT activity remaining % of control (stronger effect = lower value), % at 10 µM; actives 70% (n = 2,400); AID 493221;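 active means choline transporter activity left, mean of duplicates at 10 µM, below buffer-only control mean minus 3 SD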;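 further: depolarization triggered by choline at its EC90 following an EC20 pre-addition; 0% = hemicholinium-3 full block and 100% = buffer-only control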
HEK293 CHT ctr: CHT inhibitor counter-screen hit in parental HEK293 cells; shares compounds with CHT block; membrane potential dye, choline response; active = decrease or increase beyond buffer ±3SD; membrane potential ratio readout (active if shifted either direction beyond buffer ±3SD; no single direction) at 10 µM; actives 4% (n = 2,400); AID 493222;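 further: parental cells lack the transporter so any hit is non-specific; ratio is peak minus trough fluorescence over baseline after EC90 choline challenge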
Active calls of the source: *; i = inactive; . = not tested or not shown. A selection: hits, their analogues and other compounds. The true share with any hit is near 3.2%.

SMILES	CHT block	Rce1 inh	Kir21 block	CHT PAM	ANO1 block	TMEM16A act	CHT block conf	HEK293 CHT ctr
Cc1ccc(OCCOCCN2CCN(C)CC2)c(C(C)(C)C)c1	i	.	-1.8	i	i	i	.	.
CCCCCc1cc(=O)oc2c(C(CCN(CC)CC)c3cc(OC)c(OC)c(OC)c3)c(OC)cc(OC)c12 (configuration not stated)	-5.8*	i	-0.94	i	i	i	51%*	i
Cc1cc(N2CCCC2=O)cc(C)c1S(=O)(=O)NCCOc1ccccc1	-5.9*	i	-0.11	i	i	i	67%*	-8.4*
COc1ccc(-c2csc(NC(=O)CN3C(=O)CCC3=O)n2)cc1	i	i	-1.3	i	i	i	.	.
Cc1ccc(-n2c(C)cc(C3=NNC(=NC4CC4)SC3)c2C)cc1C	-6.3*	i	-2.1	i	i	i	i	i
CCOC(=O)C1CCN(Cc2cccc(Oc3ccc(Cl)cc3)c2)CC1	i	i	-4.2	i	i	i	.	.
CCOc1cccc(CNn2cnnc2)c1OCc1ccccc1Cl	i	i	-2.5	i	i	i	.	.
COc1ccc(C(=O)c2c3ccc(OC)cc3[n+]([O-])n2Cc2ccc(C(N)=O)cc2)cc1	i	.	.	i	i	i	.	.
O=C(CSc1nnc(Cc2ccsc2)o1)c1ccccc1	-5.2*	i	0.93	i	i	i	70%*	i
Cc1c(N=Cc2cc(Br)cc(Br)c2O)cccc1C(=O)O	-5.7*	i	2.5	i	i	i	57%*	i
O=C(Cn1[nH]c(=O)c2ccccc2c1=O)OCC(=O)N1CCc2ccccc2C1	-5.4*	i	-0.01	i	i	i	i	i
CCOC(=O)CN1C(=O)S/C(=C/c2ccc(O)c([N+](=O)[O-])c2)C1=O	-5.5*	i	1.1	i	i	i	i	i
COc1cc2c(cc1OC)CN(S(=O)(=O)c1cccc(F)c1)CC2	i	i	0.02	i	i	i	.	.
COc1ccc(N=Cc2cc(Cc3ccccc3Cl)cc([N+](=O)[O-])c2O)cc1OC	-6*	i	-0.43	i	i	i	i	i
O=c1[nH]ncc(N2CCCC2)c1Cl	-10*	i	1.8	i	i	i	42%*	i
Cc1cc(NC(=O)COC(=O)CCNS(=O)(=O)c2c(Cl)cccc2Cl)no1	i	i	-1.1	i	i	i	.	.
COc1ccc(OC)c(Nc2nc(N)c([N+](=O)[O-])c(NCc3ccccc3)n2)c1	-5*	i	0.05	i	i	i	i	i
COc1ccc(-c2nnc(NC(=O)c3ccc(S(=O)(=O)N4COCC4(C)C)cc3)o2)cc1	i	i	0.9	i	i	i	.	.
CCC(=O)Nc1nnc(SCC(=O)NC2CCCC2)s1	i	i	1.5	i	i	i	.	.
COc1ccccc1CCNC(=O)c1ccc(OC)c(OC2CCN(C(C)C)CC2)c1	-12*	i	-1.2	i	i	i	8.6%*	i
Cc1cc(C(=O)OCC(=O)Nc2nc(-c3ccccc3)cs2)c(C)o1	i	i	-2.6	i	i	i	.	.
NC(=O)c1cc(Cl)ccc1OCC(=O)N1CCCc2ccccc21	i	i	0.34	i	i	i	.	.
Cc1cc(NC(=O)CSCC(=O)Nc2ccccc2N2CCCCC2)no1	i	i	-0.71	i	i	i	.	.
CCn1cc(C(=O)NCCCN2CCN(C)CC2)c(=O)c2cc(S(=O)(=O)N3CCc4ccccc4C3)ccc21	-9.1*	i	-0.01	i	i	i	i	i
CC(NC(=O)C1CCC(C(=O)NC(C)c2ccccc2)CC1)c1ccccc1 (configuration not stated)	i	i	0.25	i	i	i	.	.

Screening results from PubChem.
